# According to PubChem BioAssay (NCI):
# This is part of a sample that, as a whole, favours compounds with a hit. Of some 79,000 tested, about 15% had one in any assay. Calls of active or inactive are those of the source. No stated cut-off is given here; in the data, active means growth inhibition above about 70%; inactive means the rest.
# How the values were obtained:
# [1] = NCI Yeast Anticancer Drug Screen. Data for the rad50 strain (AID 155);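 further: 0% = growth of vehicle-only cultures of the same strain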; conditions: S. cerevisiae rad50 strain growth inhibition, hits give high values
# Procedure, shortened: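 Genetically altered yeast (DNA repair pathway); compound treatment; growth inhibition vs vehicle ctrl.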
# [2] = NCI Yeast Anticancer Drug Screen. Data for the mec2-1 strain (AID 157); conditions: S. cerevisiae mec2-1 strain, hits give high values
# Procedure, shortened: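 Yeast mec2-1 mutant treated with compound. Readout: growth inhibition vs vehicle controls.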
# [3] = NCI Yeast Anticancer Drug Screen. Data for the sgs1 mgt1 strain (AID 161);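 further: 0% = growth of cultures given vehicle only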; conditions: S. cerevisiae sgs1 mgt1 strain, hits give high values
# Procedure, shortened: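 Read-out: growth inhibition vs vehicle controls. Cells: mutant yeast strain deficient in DNA damage repair.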
# [4] = NCI Yeast Anticancer Drug Screen. Data for the cln2 rad14 strain (AID 165);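 further: 0% = growth equal to vehicle treated cultures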; conditions: S. cerevisiae cln2 rad14 strain, hits give high values
# Procedure, shortened: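 cln2 rad14 yeast strain; compound exposure; growth inhibition read vs vehicle controls.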
# [5] = NCI Yeast Anticancer Drug Screen. Data for the bub3 strain (AID 167); conditions: S. cerevisiae bub3 mutant strain, hits give high values
# Procedure, shortened: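 Yeast carrying a defined mutation is treated with each compound, and growth is compared with that of vehicle-exposed cells to give inhibition.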
# [6] = NCI Yeast Anticancer Drug Screen. Data for the mlh1 rad18 strain (AID 175); conditions: S. cerevisiae mlh1 rad18 strain growth inhibition, hits give high values
# Procedure, shortened: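 Yeast w/ defined DNA-repair lesions; compound exposure; growth vs vehicle controls → % inhibition.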
# [7] = at 5.0 µM (retest, dose inferred, filed as 0.5)
# [8] = at 50.0 µM (retest, dose inferred, filed as 5.0)
SMILES,"growth inhibition [1, 7]","growth inhibition [1, 8]",growth inhibition ([1]; at 50.0 µM),"growth inhibition [2, 7]","growth inhibition [2, 8]",growth inhibition ([2]; at 50.0 µM),"growth inhibition [3, 7]","growth inhibition [3, 8]",growth inhibition ([3]; at 50.0 µM),"growth inhibition [4, 7]","growth inhibition [4, 8]",growth inhibition ([4]; at 50.0 µM),"growth inhibition [5, 7]","growth inhibition [5, 8]",growth inhibition ([5]; at 50.0 µM),"growth inhibition [6, 7]","growth inhibition [6, 8]",growth inhibition ([6]; at 50.0 µM)
COc1ccc(NCCN(C)C)c2c(=O)c3ccccc3sc12,13% (inactive),53% (inactive),90.4% (active),1% (inactive),45% (inactive),37.4% (inactive),-1% (inactive),39% (inactive),41.6% (inactive),-3% (inactive),16% (inactive),-1.05% (inactive),-7% (inactive),0% (inactive),50.2% (inactive),-3% (inactive),43% (inactive),69.4% (inactive)
CCOC(=O)N1CCN(CCCCCCOc2ccc(C(C)(C)C)cc2)CC1,3% (inactive),82% (active),93.5% (active),28% (inactive),87% (active),96% (active),31% (inactive),97% (active),98.1% (active),12% (inactive),61% (inactive),94.5% (active),7% (inactive),76% (active),96.7% (active),38% (inactive),97% (active),98.6% (active)
O=C(Nc1cccc(Cl)c1)Oc1c(Br)cc(Br)cc1Br,18% (inactive),98% (active),99% (active),22% (inactive),99% (active),98.7% (active),34% (inactive),98% (active),99% (active),-4% (inactive),98% (active),94.5% (active),-7% (inactive),99% (active),97.1% (active),24% (inactive),99% (active),99.4% (active)
NC1OC(COC(=O)c2ccccc2)C(O)C(OC(=O)c2ccccc2)C1OC(=O)c1ccccc1 (configuration not stated),0% (inactive),97% (active),97% (active),2% (inactive),98% (active),96.8% (active),11% (inactive),98% (active),97.7% (active),11% (inactive),97% (active),95.3% (active),-1% (inactive),98% (active),93.8% (active),4% (inactive),97% (active),95.8% (active)
COc1ccnc2c1C(=O)c1nc3ccccc3c3ccnc-2c13,14% (inactive),89% (active),81.2% (active),-9% (inactive),83% (active),79.8% (active),9% (inactive),83% (active),81.5% (active),2% (inactive),88% (active),80.8% (active),-15% (inactive),86% (active),81% (active),23% (inactive),92% (active),-21.9% (inactive)
C=C1C(O)C2(O)OCC34C(CC5C(C)=CC(=O)C(O)C5(C)C23)OC(=O)C(OC(=O)C/C=C/CCCCCCCC)C14 (configuration not stated),85% (active),98% (active),92.2% (active),87% (active),99% (active),93% (active),75% (active),99% (active),92.8% (active),87% (active),99% (active),92% (active),84% (active),99% (active),91.5% (active),93% (active),99% (active),90.7% (active)
C[N+]1=C(/C=C\c2ccc(O)c3ccccc23)C(C)(C)c2ccccc21,-2% (inactive),82% (active),40.5% (inactive),3% (inactive),89% (active),50.2% (inactive),-2% (inactive),92% (active),36% (inactive),-4% (inactive),83% (active),54.9% (inactive),15% (inactive),82% (active),38.5% (inactive),28% (inactive),82% (active),43.7% (inactive)
COc1ccc(CSC(=S)Nc2ccc(Cl)cc2Cl)cc1,6% (inactive),98% (active),99.2% (active),5% (inactive),99% (active),99.3% (active),8% (inactive),99% (active),99.3% (active),-24% (inactive),96% (active),98.7% (active),-6% (inactive),97% (active),99% (active),3% (inactive),98% (active),98.8% (active)
CC(C)=CCC/C(C)=C/COC(=O)Nc1ccccc1,-7% (inactive),-5% (inactive),15.7% (inactive),-13% (inactive),-7% (inactive),18.7% (inactive),-2% (inactive),17% (inactive),62.3% (inactive),-40% (inactive),-5% (inactive),61% (inactive),-2% (inactive),-1% (inactive),52.8% (inactive),-13% (inactive),-11% (inactive),10.9% (inactive)
Cn1cccc1C(/C=C/c1ccccc1[N+](=O)[O-])c1cccn1C,-2% (inactive),20% (inactive),18.2% (inactive),4% (inactive),4% (inactive),6.4% (inactive),-12% (inactive),8% (inactive),20.9% (inactive),17% (inactive),37% (inactive),4.35% (inactive),-3% (inactive),41% (inactive),17.6% (inactive),-15% (inactive),21% (inactive),20.2% (inactive)
Cc1ccc(S(=O)(=O)NCCSSCCNS(=O)(=O)c2ccc(C)cc2)cc1,-4% (inactive),95% (active),93.5% (active),-3% (inactive),97% (active),96% (active),-2% (inactive),98% (active),96.6% (active),-6% (inactive),96% (active),94% (active),1% (inactive),95% (active),94.3% (active),1% (inactive),96% (active),95.4% (active)
CC(C)(C)c1cc2c(c(C(C)(C)C)c1O)CC(=O)O2,-6% (inactive),74% (active),27.7% (inactive),-18% (inactive),85% (active),45.5% (inactive),-37% (inactive),77% (active),57.8% (inactive),23% (inactive),64% (inactive),53.8% (inactive),-32% (inactive),97% (active),72.5% (active),-3% (inactive),84% (active),73.9% (active)
Nc1c(C(=O)O)cccc1[N+](=O)[O-],2% (inactive),-1% (inactive),-5.1% (inactive),1% (inactive),-2% (inactive),9.25% (inactive),-1% (inactive),-1% (inactive),-9.1% (inactive),-1% (inactive),3% (inactive),23.2% (inactive),1% (inactive),0% (inactive),-2.1% (inactive),1% (inactive),3% (inactive),-5.05% (inactive)
C=CC1(C)CCC2C(=CCC3C(C)(C(=O)O)CCCC23C)C1 (configuration not stated) (tested in a mixture with another compound),-5% (inactive),61% (inactive),65.1% (inactive),0% (inactive),87% (active),74.2% (active),-5% (inactive),59% (inactive),32.4% (inactive),-28% (inactive),66% (inactive),76.8% (active),-17% (inactive),66% (inactive),64.2% (inactive),6% (inactive),84% (active),72% (active)
CC12CCCCC1CCC(Br)C2=O (configuration not stated),-115% (inactive),-2% (inactive),59% (inactive),-40% (inactive),-18% (inactive),41.5% (inactive),-51% (inactive),22% (inactive),70.2% (active),-50% (inactive),-35% (inactive),-17.7% (inactive),-57% (inactive),-34% (inactive),13.1% (inactive),-128% (inactive),-55% (inactive),61.6% (inactive)
CCCCOc1ccc(NC(=S)Nc2ccc(OCCN(CC)CC)cc2)cc1,-4% (inactive),45% (inactive),63.6% (inactive),28% (inactive),70% (active),39.1% (inactive),21% (inactive),67% (inactive),83.8% (active),4% (inactive),35% (inactive),80.8% (active),3% (inactive),54% (inactive),71% (active),35% (inactive),71% (active),79.2% (active)
Nc1ccc(-c2nc3ccccc3s2)cc1I,34% (inactive),71% (active),84.3% (active),20% (inactive),74% (active),89.1% (active),44% (inactive),88% (active),87.3% (active),50% (inactive),68% (inactive),86.2% (active),53% (inactive),95% (active),84.2% (active),27% (inactive),77% (active),84% (active)
CCN(CC)CCNc1ccc(C)c2sc3ccc(OC)cc3c(=O)c12,32% (inactive),94% (active),90.7% (active),22% (inactive),97% (active),89.2% (active),23% (inactive),98% (active),17.2% (inactive),16% (inactive),87% (active),30.9% (inactive),31% (inactive),99% (active),1% (inactive),32% (inactive),98% (active),93% (active)
Cc1cc(N)c2cc(OCCOc3ccc4nc(C)cc(N)c4c3)ccc2n1,68% (inactive),91% (active),97.5% (active),69% (inactive),94% (active),95.2% (active),77% (active),93% (active),92.5% (active),71% (active),92% (active),84.7% (active),79% (active),95% (active),93.7% (active),91% (active),94% (active),95.2% (active)
